Counter-ions that a name gives are not always drawn.
test system: Saccharomyces cerevisiae BY4741 SeMeCo community; experiment: z-score of subpopulation abundance vs DMSO median, subpopulation auxotrophic for LU; higher = larger share of this subpopulation than in DMSO controls; conditions: 10 µM; 24 h; SM minimal medium; subpopulation (auxotrophy): LU
Outline: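 Automated confocal microscopy of paraformaldehyde-fixed cells was used to follow a Saccharomyces cerevisiae BY4741 community carrying four plasmids, each restoring one auxotrophy and encoding a distinct fluorescent protein. The community was pre-grown overnight to OD600 1.0, diluted to 0.3, and added at 70 µl to 384-well plates acoustically predosed with library drugs (10 µM final) for 24 h of growth in minimal SM medium. Single-auxotroph fluorescent strains set thresholds and autofluorescence correction, and each subpopulation's abundance was scored as a z-score against the vehicle-well median.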

Question: Which “z-score of subpopulation abundance” value does the source give for `CCCCOc1cc(C(=O)NCCN(CC)CC)c2ccccc2n1` [Dibucaine HCl] here?
Answer: Its value is -0.21.

Question: How did the “z-score of subpopulation abundance” value turn out when `Clc1ccc(CSC(Cn2ccnc2)c2ccc(Cl)cc2Cl)cc1` (stereo not given) [Sulconazole Nitrate] was run?
Answer: Its value is -2.59.

Question: Which “z-score of subpopulation abundance” value does the source give for `COc1ccc(C2CNC(=O)C2)cc1OC1CCCC1` (stereo not given) [Rolipram] here?
Answer: Its value is -0.29.

Question: With `C[C@]12CC[C@@H]3c4ccc(O)cc4CC[C@H]3[C@@H]1CC[C@@H]2OC(=O)CCC1CCCC1` [Estradiol Cypionate] as the compound, how does the “z-score of subpopulation abundance” value read?
Answer: The value was 0.17.

Question: How did the “z-score of subpopulation abundance” value turn out when `C[C@@H](NCCCc1cccc(C(F)(F)F)c1)c1cccc2ccccc12` [Cinacalcet HCl] was run?
Answer: Its value is 0.1.

Question: `Cc1cc(/C=C/c2ccc3cc(N(C)C)ccc3[n+]2C)c(C)n1-c1ccccc1` [pyrvinium] was tested. Which “z-score of subpopulation abundance” value did it give?
Answer: The value was 0.05.

Question: Which “z-score of subpopulation abundance” value does the source give for `CC(C)Cc1ccc(C(C)C(=O)O)cc1` (stereo not given) [Ibuprofen Lysine] here?
Answer: Its value is -4.01.

Question: With `O=C(Cn1cnnn1)N[C@@H]1C(=O)N2C(C(=O)O)=C(CSc3nncs3)CS[C@H]12` [Ceftezole sodium] as the compound, how does the “z-score of subpopulation abundance” value read?
Answer: The value was 0.2.

Question: For `CC[N+](C)(C)c1cccc(O)c1` [Edrophonium chloride], which “z-score of subpopulation abundance” value is on record?
Answer: The value was 1.17.

Question: Which “z-score of subpopulation abundance” value does the source give for `Nc1ccc(S(N)(=O)=O)cc1` [Sulfanilamide] here?
Answer: The value was -0.14.

Question: For `CCCN(CCC)CCc1cccc2c1CC(=O)N2` [Ropinirole HCl], which “z-score of subpopulation abundance” value is on record?
Answer: Its value is 1.24.

Question: Which “z-score of subpopulation abundance” value does the source give for `CN(C)CCCC1(c2ccc(F)cc2)OCc2cc(C#N)ccc21` (stereo not given) [Citalopram HBr] here?
Answer: The value was 0.92.

Question: How did the “z-score of subpopulation abundance” value turn out when `CN1CCCN=C1/C=C/c1cccs1` [Pyrantel Pamoate] was run?
Answer: The value was -0.11.

Question: `CN(C)CCC[C@@]1(c2ccc(F)cc2)OCc2cc(C#N)ccc21` [Escitalopram Oxalate] was tested. Which “z-score of subpopulation abundance” value did it give?
Answer: Its value is -0.08.

Question: With `CCCCCC(=O)O[C@]1(C(C)=O)CC[C@H]2[C@@H]3CCC4=CC(=O)CC[C@]4(C)[C@H]3CC[C@@]21C` [Hydroxyprogesterone caproate] as the compound, how does the “z-score of subpopulation abundance” value read?
Answer: The value was 0.72.
